Here are results for 9 compounds from PubChem BioAssay (NCI).

Compounds without any hit were thinned out: in the full panel of roughly 83,000, 20% have a hit.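 Values shown are percent growth following 48 h exposure of cells in 96-well plates to a single concentration of compound; below 10 was considered active.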 A number with no mark means an inactive call. Active and inactive are the calls of the source.

Common to all, as to test: NCI-60 one-dose screen, 48 h (100 = growth as untreated, 0 = no growth, -100 = all killed)
What all share (conditions): 10 µM unless noted

Assay [1] concerns SR leukemia.
The test system of assay [2] is RPMI-8226 leukemia.
Assay [3] concerns OVCAR-8 ovarian.
The test system of assay [4] is OVCAR-5 ovarian.
Assay [5] deals with OVCAR-4 ovarian.
For assay [6], the system named is SK-OV-3 ovarian.
The subject of assay [7] is IGROV1 ovarian.
The subject of assay [8] is HS 578T breast.
Assay [9] deals with NCI/ADR-RES ovarian.
Assay [10] relates to T-47D breast.
The test system of assay [11] is BT-549 breast.
Assay [12] concerns MDA-MB-435 melanoma.
The subject of assay [13] is SW-620 colon.
The test system of assay [14] is MCF7 breast.
Assay [15] has as its system HCT-116 colon.
Assay [16] has as its system HCC-2998 colon.
Assay [17] concerns KM12 colon.

As to `C#C[C@]1(O)CC[C@H]2[C@@H]3CC=C4c5sc(NCc6ccccc6)nc5CC[C@]4(C)[C@H]3CC[C@@]21C`, the growth in assay [1] was 3.34% (active); in assay [2] it was -25.3% (active); in assay [3] it was 65.2%; in [4] it was 84%; in assay [5] it was 73.6%; in [6] it was -10% (active). Moreover, the growth was 76.8% in assay [7]; -4.78% (active) in assay [8]; 72.4% in assay [9]; 65.8% in [10]; 18.2% in assay [11]; 82.2% in [12]. For the same compound, the growth in assay [13] is 52.7%; in assay [14] it was 21.7%; in assay [15], 12.5%; in [16], 78.1%; in assay [17] it was 18.9%.

`N#Cc1c(-c2ccc(Br)cc2)cc(-c2c[nH]c3ccccc23)nc1N`: the growth is 25.4% in assay [1]; 34.4% in assay [2]; 66.4% in assay [3]; 63.9% in assay [4]; 74.7% in assay [5]; 52.6% in assay [6]. In addition, the growth in assay [7] was 34.4%; in [8] it was 58.6%; in [9], 24.9%; in assay [10], 29.7%; in assay [11] it was 32.1%; in [12], 0.353% (active). Further, the growth is 27.8% in assay [13]; 18.5% in [14]; 27.6% in [15]; 60.3% in assay [16]; 28% in assay [17].

Consider `CN1CCN(c2ccc(C(=O)/C=C/c3cc(F)cc(C(F)(F)F)c3)cc2)CC1`, for which the growth in assay [1] is 17.5%; in assay [2], 11.2%; in assay [3], 65.2%; in assay [4], 115%; in [5], 71.8%; in [6], 109%. For the same compound, the growth was 77.9% in [7]; 100% in assay [8]; 59% in assay [9]; 51.9% in [10]; 71.2% in assay [11]; 24% in assay [12]. Also, the growth in assay [13] was 20%; in assay [14], 8.55% (active); in assay [15], 22.8%; in assay [16], 86.6%; in assay [17] it was 35.5%.

As to `CCOC(=O)c1c(N)c(C#N)cn1Cc1ccc(Cl)cc1Cl`, the growth in assay [1] is 26.2%; in assay [2], 83%; in assay [3], 94.4%; in assay [4], 85.5%; in assay [5], 79.3%; in assay [6] it was 101%. The growth in [7] is 63.3%; in [8], 73.4%; in [9], 61.5%; in [10], 78.3%; in [11], 81.8%; in assay [12], -7.54% (active). The growth is 44.9% in [13]; 59.2% in assay [14]; 64% in [15]; 73% in assay [16]; 60.1% in [17].

Take `O=c1c2cc(-c3ccc(F)cc3F)ccc2n(O)c(=O)n1-c1cccc(C(F)(F)F)c1`: the growth in assay [1] was -0.936% (active); in assay [2], -19.1% (active); in [3], 12%; in assay [4], 42.3%; in assay [5], 31.7%; in assay [6], -14.5% (active). Further, the growth in assay [7] is 21.2%; in [8] it was -0.801% (active); in assay [9], 3.16% (active); in [10], -15.9% (active); in assay [11], -3.54% (active); in [12] it was 1.71% (active). The growth is 16.3% in assay [13]; 1.33% (active) in assay [14]; 1.93% (active) in [15]; 9.79% (active) in [16]; 7.94% (active) in [17].

For the compound `CCNC(=O)Oc1ccc(/C(=C(/C)c2ccc(OC)cc2)c2ccc(OCCN3CCCCCC3)cc2)cc1`, the growth in assay [1] was -20.7% (active); in assay [2], 12.1%; in assay [3] it was 68.4%; in assay [4], 72.7%; in assay [5], 62.7%; in assay [6], 79%. In addition, the growth was 65.4% in [7]; 16.2% in assay [8]; 59.4% in assay [9]; 26.6% in assay [10]; 73.3% in assay [11]; 43.7% in assay [12]. The growth is -25.9% (active) in assay [13]; 8.81% (active) in [14]; 13.4% in assay [15]; 67.9% in assay [16]; 39.6% in assay [17].

Turning to `Cc1csc(/N=C(N)/N=C(\N)c2cccc(C#N)c2)n1`, the growth in [1] was 30.2%; in assay [2] it was 87.8%; in assay [3], 85.8%; in assay [4], 106%; in [5], 97.2%; in assay [6], 76.3%. Further, the growth in assay [7] is 77.7%; in assay [8], 83.1%; in assay [9], 58.3%; in assay [10] it was 79.7%; in [11] it was 73.1%; in assay [12], -6.51% (active). Further, the growth in [13] is 44.4%; in [14], 77.7%; in [15], 49.7%; in [16], 87.7%; in [17], 46.4%.

`COC(=O)[C@@H](Cc1c[nH]c2ccccc12)NC(=O)CCCCOc1cc(O)c2c(=O)cc(-c3ccccc3)oc2c1`: the growth in assay [1] was 72.3%; in [2], 71.8%; in assay [3] it was 87.5%; in assay [4], 104%; in assay [5], 80%; in assay [6], 97.7%. Moreover, the growth in [7] was 87.5%; in assay [8], 80.9%; in assay [9], 80.9%; in [10], 59.7%; in [11], 90.7%; in assay [12], 91.6%. The growth in assay [13] is 95.8%; in assay [14] it was 94.9%; in assay [15] it was 92.1%; in [16], 96.5%; in assay [17], 95.3%.

Take `O=C(/C=C/c1csc(Br)n1)NO`: the growth in assay [1] was 13.8%; in assay [2] it was 9.04% (active); in assay [3] it was 22.3%; in assay [4] it was 10.7%; in assay [5], 65.1%; in assay [6] it was 38.2%. Also, the growth is 16.7% in [7]; 44.3% in [8]; 1.04% (active) in [9]; 8.14% (active) in assay [10]; 80.7% in assay [11]; 5.36% (active) in assay [12]. Further, the growth in assay [13] was 10.2%; in assay [14] it was 24.6%; in assay [15] it was 5.92% (active); in assay [16] it was 29.2%; in [17] it was 34.9%.
